From PubChem BioAssay (NCATS)
Values joined by “and” are separate entries in the source; they are usually repeats but may differ in a detail not shown here. Identical values can stand only once. Inconclusive results are not listed. Active and inactive are the calls of the source. Unless noted, calls follow the shape of the dose curve; as a rule, active = well fitted curve in the direction sought with a large enough effect; inconclusive = small, poorly fitted or top-dose-only effect, or another doubt; inactive = no such curve, though single readings can be large; an effect the other way counts as inactive or inconclusive.

What was measured:
[1] = system: Zika virus NS2B-NS3 protease; assay: Primary screen GU AMC qHTS for Zika virus inhibitors (AID 1347154);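 also: 0% = no-inhibitor control and -100% = no-enzyme control; nearly all actives have a fitted effect of over 70% in size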
Summary of the method: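 Unlinked Zika NS2B hydrophilic domain–NS3 protease complex at 25 nM in 10 mM Tris-HCl pH 8.0, 0.01% Tween 20, with an AMC peptide substrate. Fluorescence change (340/450 nm) over 15 min at room temperature, normalized to controls, fitted to 4-parameter Hill.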

[2] = Primary qHTS for small molecule stabilizers of the endoplasmic reticulum resident proteome: Secreted ER Calcium Modulated Protein (SERCaMP) assay (AID 1508630); also: % is scaled to controls: 0 for no effect and ±100 for the full control effect
Summary of the method: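 GLuc-SERCaMP-expressing SH-SY5Y cells, pretreated 16 h with compound, are challenged with thapsigargin to empty ER calcium stores; after 4 h, coelenterazine is added directly to the medium and luminescence is imaged.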

[3] = biological target: Cytochrome P450 1A2 (Homo sapiens) (UniProt P05177); assay: p450-cyp1a2 (AID 410; calls by dose curve; also: potency is read from the fitted curve at half-maximal effect)
Cytochrome P450 1A2 (Homo sapiens), sequence (P05177 whole entry, looked up): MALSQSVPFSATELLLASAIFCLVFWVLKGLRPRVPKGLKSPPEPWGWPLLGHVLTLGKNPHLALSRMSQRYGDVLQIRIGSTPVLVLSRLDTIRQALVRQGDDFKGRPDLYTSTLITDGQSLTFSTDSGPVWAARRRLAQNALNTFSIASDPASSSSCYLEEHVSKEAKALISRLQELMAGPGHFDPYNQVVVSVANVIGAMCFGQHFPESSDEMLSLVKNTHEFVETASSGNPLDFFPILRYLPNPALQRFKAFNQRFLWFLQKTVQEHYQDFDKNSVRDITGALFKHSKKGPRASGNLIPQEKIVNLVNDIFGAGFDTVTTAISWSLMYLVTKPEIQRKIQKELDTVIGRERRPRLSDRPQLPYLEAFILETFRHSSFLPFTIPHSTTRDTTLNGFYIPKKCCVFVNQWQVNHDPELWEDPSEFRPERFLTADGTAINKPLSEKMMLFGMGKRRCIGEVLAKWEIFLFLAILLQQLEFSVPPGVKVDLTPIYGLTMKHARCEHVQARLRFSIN
Summary of the method: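 20nM CYP1A2 with 100uM Luciferin-ME (at Km) in 100mM KPO4; compound preincubated 10 min, NADPH regeneration added, 60 min at room temperature. Luciferin quantified by luminescence after detection reagent; normalized to 57 uM furafylline.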

[4] = NFAT Signaling Pathway (AID 444; active = well fitted curve in either direction with a large enough effect, not every such curve was filed as active;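 also: carbachol stimulus at about its EC50 of 1 µM final; % is scaled to controls: 0 for no effect and ±100 for the full control effect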); conditions: Jurkat NFAT-bla M1, carbachol, beta-lactamase ratio, 5 h
Summary of the method: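 Jurkat cells with NFAT-driven β-lactamase reporter and co-expressed M1 receptor, stimulated with carbachol (final 1 uM, ~EC50), compound titration, 5 h at 37 °C. CCF4 loaded 1 h at RT; 460/530 nm ratio gave %activity and AC50.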

[5] = Stat Signaling Pathway (AID 446; active = well fitted curve in either direction with a large enough effect, not every such curve was filed as active;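 also: ME-180 cervical cancer cells given 40 pM IL-6 alongside compound; SIE-controlled beta-lactamase reporter measured as 460/530 nm FRET emission ratio; % is scaled to controls: 0 for no effect and ±100 for the full control effect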); conditions: ME-180 SIE beta-lactamase reporter, IL-6 stimulated, 5 h
Summary of the method: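 ME-180 SIE-bla cells; overnight plating; cpd + IL-6 40 pM, 5 h, 37 C; LiveBLAzer 2.5 h RT; 460/530 nm emission ratio. Normalized to 300 pM IL-6 and 125 nM JAK inhibitor controls.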

[6] = biological target: Glucocorticoid receptor (Homo sapiens) (UniProt P04150); assay: GR-GFP Redistribution (AID 450;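 active = compounds whose dose series gives a full or clear partial fitted curve of increased nuclear translocation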; also: potency is read from the fitted curve at half-maximal effect); conditions: U2OS GR-GFP nuclear translocation, laser cytometry, 2 h
Glucocorticoid receptor (Homo sapiens), sequence (P04150 whole entry, looked up, the tested form may be a part): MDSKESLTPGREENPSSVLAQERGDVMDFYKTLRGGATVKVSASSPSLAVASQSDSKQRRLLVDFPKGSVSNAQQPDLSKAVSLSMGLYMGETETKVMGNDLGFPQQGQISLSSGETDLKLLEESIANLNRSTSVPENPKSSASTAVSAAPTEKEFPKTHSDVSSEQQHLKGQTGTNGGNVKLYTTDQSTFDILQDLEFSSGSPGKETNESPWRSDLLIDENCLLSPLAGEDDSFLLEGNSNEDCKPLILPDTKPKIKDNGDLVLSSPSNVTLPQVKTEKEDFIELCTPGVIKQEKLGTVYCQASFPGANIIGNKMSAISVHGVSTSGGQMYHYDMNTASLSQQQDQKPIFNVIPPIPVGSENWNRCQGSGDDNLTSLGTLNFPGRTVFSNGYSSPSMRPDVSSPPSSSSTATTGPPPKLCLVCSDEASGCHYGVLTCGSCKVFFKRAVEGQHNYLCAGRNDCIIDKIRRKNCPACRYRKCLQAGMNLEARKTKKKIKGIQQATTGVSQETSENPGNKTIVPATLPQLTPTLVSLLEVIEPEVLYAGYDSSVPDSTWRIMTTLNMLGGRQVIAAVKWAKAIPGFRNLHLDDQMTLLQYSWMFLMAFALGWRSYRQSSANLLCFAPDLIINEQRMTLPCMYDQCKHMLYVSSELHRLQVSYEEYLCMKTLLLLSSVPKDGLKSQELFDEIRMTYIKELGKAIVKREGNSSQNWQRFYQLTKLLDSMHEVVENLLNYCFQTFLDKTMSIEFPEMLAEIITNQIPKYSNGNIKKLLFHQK

[7] = biological target: Glucocorticoid receptor (Homo sapiens) (UniProt P04150); assay: GR-EFC Redistribution (AID 451; calls by dose curve; also: potency is read from the fitted curve at half-maximal effect); conditions: CHO-K1 GR-EFC translocation, beta-gal luminescence, 2 h
Summary of the method: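 CHO-K1 cells expressing nuclear EA and GR-ED fragments of b-gal; compounds titrated up to 46 uM final, 2 h at 37 C. GR nuclear translocation read as complemented b-gal luminescence after 1 h RT detection.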

[8] = biological target: Mitogen-activated protein kinase 10 (Mus musculus) (UniProt Q61831); assay: JNK3 AlphaScreen Assay (AID 530; active = well fitted curve in either direction with a large enough effect, not every such curve was filed as active;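 also: kinase came from lysate of stimulated human HepG2 cells; signal reports phosphorylation of biotinylated GST-cJun 1-79 at Ser73 with 10 µM ATP; % is scaled to controls: 0 for no effect and ±100 for the full control effect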)
Summary of the method: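 Pre-activated (IL-1β/TNFα) JNK3 in HepG2 lysates phosphorylates biotin-GST-cJun(1-79), 10 uM ATP; anti-phospho-cJun(Ser73) AlphaScreen read at room temperature, pH 7.6 Tris buffer. Compounds pre-incubated 15 min as titrations.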

[9] = biological target: 3',5'-cyclic-AMP phosphodiesterase 4B (Homo sapiens) (UniProt Q07343); assay: qHTS Assay for Inhibitors of PDE-IV (AID 607; active = well fitted activation curve with a large enough effect in the main read-out, with a control signal flat, not every such curve was filed as active; also: % of control where 0% means no effect)
3',5'-cyclic-AMP phosphodiesterase 4B (Homo sapiens), sequence (Q07343 whole entry, looked up): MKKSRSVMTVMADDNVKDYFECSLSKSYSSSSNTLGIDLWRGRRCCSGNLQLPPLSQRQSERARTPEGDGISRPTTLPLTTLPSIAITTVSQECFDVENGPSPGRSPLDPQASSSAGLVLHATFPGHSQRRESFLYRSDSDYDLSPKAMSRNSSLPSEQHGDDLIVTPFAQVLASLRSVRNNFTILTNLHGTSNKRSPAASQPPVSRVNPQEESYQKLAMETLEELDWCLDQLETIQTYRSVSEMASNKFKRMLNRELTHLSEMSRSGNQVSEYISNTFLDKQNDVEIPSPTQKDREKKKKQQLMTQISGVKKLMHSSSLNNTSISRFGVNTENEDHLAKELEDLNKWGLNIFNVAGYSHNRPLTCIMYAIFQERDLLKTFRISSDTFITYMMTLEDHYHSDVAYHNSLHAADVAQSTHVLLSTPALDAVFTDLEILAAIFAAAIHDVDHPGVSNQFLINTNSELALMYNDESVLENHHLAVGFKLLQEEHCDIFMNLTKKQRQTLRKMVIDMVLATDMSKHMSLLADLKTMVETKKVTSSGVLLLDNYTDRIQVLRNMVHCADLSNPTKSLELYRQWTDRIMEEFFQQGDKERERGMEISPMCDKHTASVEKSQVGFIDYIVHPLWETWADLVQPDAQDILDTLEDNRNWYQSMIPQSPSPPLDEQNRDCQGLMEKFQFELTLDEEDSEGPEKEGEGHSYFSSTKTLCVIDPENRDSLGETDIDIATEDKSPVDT
Summary of the method: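 ACTOne HEK293 cells carry a modified cAMP-gated CNG channel and express endogenous PDE4; plated 1000 cells/well, compounds up to 22.9 uM final. Membrane-potential dye fluorescence (ex 535/em 590) was read; parental cells received 10 uM forskolin + 100 uM RO 20-1724.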

[10] = biological target: Cytochrome P450 2C19 (Homo sapiens) (UniProt P33261); assay: qHTS Assay for Inhibitors and Substrates of Cytochrome P450 2C19 (AID 899); also: nearly all actives have a fitted effect of over 60% in size; also: potency is read from the fitted curve at half-maximal effect
Cytochrome P450 2C19 (Homo sapiens), sequence (P33261 whole entry, looked up): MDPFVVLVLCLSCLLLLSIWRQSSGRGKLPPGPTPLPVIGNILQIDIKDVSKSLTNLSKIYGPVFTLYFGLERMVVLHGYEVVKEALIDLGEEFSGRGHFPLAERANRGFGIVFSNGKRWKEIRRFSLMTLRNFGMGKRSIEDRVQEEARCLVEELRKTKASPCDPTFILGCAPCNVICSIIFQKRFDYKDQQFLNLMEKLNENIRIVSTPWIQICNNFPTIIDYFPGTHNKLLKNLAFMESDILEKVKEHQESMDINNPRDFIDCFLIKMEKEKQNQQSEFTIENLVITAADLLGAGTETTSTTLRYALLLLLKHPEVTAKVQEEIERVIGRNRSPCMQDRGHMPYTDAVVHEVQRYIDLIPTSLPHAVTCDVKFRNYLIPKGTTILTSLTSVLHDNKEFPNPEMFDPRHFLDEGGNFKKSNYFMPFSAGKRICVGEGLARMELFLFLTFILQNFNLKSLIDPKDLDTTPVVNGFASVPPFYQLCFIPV
Summary of the method: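 5 nM human CYP2C19 with 10uM Luciferin-H EGE (at KM) in 50mM KPO4, compound preincubated 10 min at 37C, then NADPH regeneration for 60 min at 37C. Luciferin read by luminescence after detection reagent; normalized to 57uM ketoconazole as full inhibition.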

[11] = biological target: Ubiquitin carboxyl-terminal hydrolase 1 (Homo sapiens) (UniProt O94782); assay: Inhibitors of USP1/UAF1: Pilot qHTS (AID 504865);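 also: rhodamine fluorescence freed from ubiquitin-rhodamine substrate followed over time; top concentration of the series differs between compounds; % is scaled to controls: 0 for no effect and ±100 for the full control effect; nearly all actives have a fitted effect of over 35% in size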
Summary of the method: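 1nM USP1/UAF1 + cpd, 15 min RT; start w/ Ub-Rho 150nM final; kinetic FL 480/540 nm, 6 reads q60 s. Buffer 50mM HEPES pH 7.8, 0.5mM EDTA, 1mM TCEP, 0.01% Tween-20, 0.1 mg/ml BSA.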

[12] = biological target: DNA dC->dU-editing enzyme APOBEC-3G (Homo sapiens) (UniProt Q9HC16); assay: qHTS for inhibitors of Vif-A3G interactions: Validation (AID 588379); also: 0% is about no effect
DNA dC->dU-editing enzyme APOBEC-3G (Homo sapiens), sequence (Q9HC16 whole entry, looked up): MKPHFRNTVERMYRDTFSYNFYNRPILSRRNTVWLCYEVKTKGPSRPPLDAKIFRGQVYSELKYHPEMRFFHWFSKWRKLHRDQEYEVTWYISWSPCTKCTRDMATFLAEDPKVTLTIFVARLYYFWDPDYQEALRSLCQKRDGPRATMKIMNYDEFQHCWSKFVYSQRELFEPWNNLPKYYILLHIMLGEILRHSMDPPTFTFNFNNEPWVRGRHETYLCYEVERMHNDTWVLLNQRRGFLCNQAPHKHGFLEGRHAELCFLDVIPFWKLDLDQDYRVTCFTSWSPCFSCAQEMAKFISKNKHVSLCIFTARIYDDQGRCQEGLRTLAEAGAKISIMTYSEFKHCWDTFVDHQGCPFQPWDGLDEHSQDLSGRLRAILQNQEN
Summary of the method: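 HeLa cells stably expressing Vif and A3G-eYFP, 700 cells/well, incubated overnight at 37 deg C, then exposed to compound overnight at 37 deg C. Inhibition of Vif-mediated degradation read as increased yellow fluorescence (Ex 488/Em 500-530) by laser-scanning cytometry.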

[13] = biological target: Cytochrome P450 2D6 (Homo sapiens) (UniProt P10635); assay: qHTS Assay for Inhibitors and Substrates of Cytochrome P450 2D6 (AID 891); also: nearly all actives have a fitted effect of over 60% in size; also: potency is read from the fitted curve at half-maximal effect
Cytochrome P450 2D6 (Homo sapiens), sequence (P10635 whole entry, looked up): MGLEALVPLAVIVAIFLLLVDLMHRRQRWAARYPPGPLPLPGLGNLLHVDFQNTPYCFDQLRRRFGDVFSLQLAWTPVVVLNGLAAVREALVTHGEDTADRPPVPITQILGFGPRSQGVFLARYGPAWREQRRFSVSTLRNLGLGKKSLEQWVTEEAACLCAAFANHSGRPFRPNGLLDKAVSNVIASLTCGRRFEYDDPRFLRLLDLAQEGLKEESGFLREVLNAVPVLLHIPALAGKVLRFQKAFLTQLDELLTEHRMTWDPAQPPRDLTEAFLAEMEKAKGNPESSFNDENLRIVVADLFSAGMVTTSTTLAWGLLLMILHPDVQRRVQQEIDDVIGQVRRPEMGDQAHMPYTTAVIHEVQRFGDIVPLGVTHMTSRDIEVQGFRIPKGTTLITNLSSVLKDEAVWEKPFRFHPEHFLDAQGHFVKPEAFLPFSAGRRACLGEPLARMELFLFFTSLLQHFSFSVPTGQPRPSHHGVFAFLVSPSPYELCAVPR
Summary of the method: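 Human CYP2D6 (5 nM) with 30 uM Luciferin-ME EGE (at Km) in 100 mM KPO4, compound preincubated 10 min, then NADPH regeneration system for 60 min at room temperature. Luciferin read by luminescence; normalized to 1.43 uM quinidine.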

[14] = qHTS Assay for Lipid Storage Modulators (AID 1519; calls by dose curve); conditions: Drosophila S3 cells, BODIPY lipid droplet/cell ratio, laser cytometry, cells loaded with oleic acid; for activity change, negative = inhibition: at 57.5 µM (top of the series)
Summary of the method: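 Cells seeded at 5,000 per well were treated with compounds over a concentration series and loaded with oleic acid (400 uM, as added). Lipid droplet fluorescence (488 nm excitation, 500-530 nm channel) was read by laser-scanning cytometry and normalized to 20 uM Triacsin C.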

[15] = AP1 Signaling Pathway (AID 357; active = well fitted curve in either direction with a large enough effect, not every such curve was filed as active); conditions: ME-180 (cervical carcinoma) AP-1-bla reporter, EGF-induced, beta-lactamase ratio, 5 h; at 38 µM (top of the series)
Summary of the method: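 AP-1-bla ME-180 cells, Opti-MEM + 0.5% dialyzed FBS, plated overnight 37 °C. Cpd titration + EC50 EGF, 5 h 37 °C. CCF4 2.5 h RT; ex 405, em 460/530 ratio → %activity, AC50.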

[16] = biological target: Cytochrome P450 3A4 (Homo sapiens) (UniProt P08684); assay: qHTS Assay for Inhibitors and Substrates of Cytochrome P450 3A4 (AID 884); also: potency is read from the fitted curve at half-maximal effect; nearly all actives have a fitted effect of over 50% in size
Cytochrome P450 3A4 (Homo sapiens), sequence (P08684 whole entry, looked up): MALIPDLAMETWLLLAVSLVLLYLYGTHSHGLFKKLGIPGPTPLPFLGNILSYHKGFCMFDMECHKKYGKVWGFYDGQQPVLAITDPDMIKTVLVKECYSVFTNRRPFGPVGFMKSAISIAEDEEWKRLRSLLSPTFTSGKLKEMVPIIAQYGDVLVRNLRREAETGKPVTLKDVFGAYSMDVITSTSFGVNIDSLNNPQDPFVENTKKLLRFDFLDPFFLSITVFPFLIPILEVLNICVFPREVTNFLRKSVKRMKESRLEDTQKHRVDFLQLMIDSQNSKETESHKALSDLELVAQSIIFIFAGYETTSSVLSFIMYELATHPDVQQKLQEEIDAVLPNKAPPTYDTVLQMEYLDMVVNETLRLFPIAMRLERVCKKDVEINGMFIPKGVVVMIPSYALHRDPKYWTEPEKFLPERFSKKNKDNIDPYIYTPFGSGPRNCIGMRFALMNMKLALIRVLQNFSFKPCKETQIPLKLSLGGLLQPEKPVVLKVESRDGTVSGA
Summary of the method: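 20 nM human CYP3A4 with 25 uM Luciferin-PPXE (at KM) in 200 mM KPO4, preincubated 10 min with compound; NADPH regeneration started a 60 min RT reaction. Luciferin detected by luminescence, normalized to 57 uM ketoconazole as full inhibition.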

[17] = biological target: Cytochrome P450 3A4 (Homo sapiens) (UniProt P08684); assay: qHTS Assay for Activators of Cytochrome P450 3A4 (AID 885); also: nearly all actives have a fitted effect of over 65% in size
Summary of the method: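 20nM CYP3A4 + 25uM Luciferin-PPXE (=KM), 200mM KPO4; cpd 10 min RT; NADPH regen, 60 min RT; stop w/ detection buffer, 20 min; luminescence. Normalized to 57 uM ketoconazole.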

[18] = biological target: Rap guanine nucleotide exchange factor 3 (Homo sapiens) (UniProt O95398); assay: Confirmatory qHTS for antagonist of cAMP-regulated guanine nucleotide exchange factor 3 (EPAC1) (AID 1645880);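 also: plate controls were DMSO only for no effect and full effect of the ATA control for full effect; nearly all actives have a fitted effect of over 55% in size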
Rap guanine nucleotide exchange factor 3 (Homo sapiens), sequence (O95398 whole entry, looked up): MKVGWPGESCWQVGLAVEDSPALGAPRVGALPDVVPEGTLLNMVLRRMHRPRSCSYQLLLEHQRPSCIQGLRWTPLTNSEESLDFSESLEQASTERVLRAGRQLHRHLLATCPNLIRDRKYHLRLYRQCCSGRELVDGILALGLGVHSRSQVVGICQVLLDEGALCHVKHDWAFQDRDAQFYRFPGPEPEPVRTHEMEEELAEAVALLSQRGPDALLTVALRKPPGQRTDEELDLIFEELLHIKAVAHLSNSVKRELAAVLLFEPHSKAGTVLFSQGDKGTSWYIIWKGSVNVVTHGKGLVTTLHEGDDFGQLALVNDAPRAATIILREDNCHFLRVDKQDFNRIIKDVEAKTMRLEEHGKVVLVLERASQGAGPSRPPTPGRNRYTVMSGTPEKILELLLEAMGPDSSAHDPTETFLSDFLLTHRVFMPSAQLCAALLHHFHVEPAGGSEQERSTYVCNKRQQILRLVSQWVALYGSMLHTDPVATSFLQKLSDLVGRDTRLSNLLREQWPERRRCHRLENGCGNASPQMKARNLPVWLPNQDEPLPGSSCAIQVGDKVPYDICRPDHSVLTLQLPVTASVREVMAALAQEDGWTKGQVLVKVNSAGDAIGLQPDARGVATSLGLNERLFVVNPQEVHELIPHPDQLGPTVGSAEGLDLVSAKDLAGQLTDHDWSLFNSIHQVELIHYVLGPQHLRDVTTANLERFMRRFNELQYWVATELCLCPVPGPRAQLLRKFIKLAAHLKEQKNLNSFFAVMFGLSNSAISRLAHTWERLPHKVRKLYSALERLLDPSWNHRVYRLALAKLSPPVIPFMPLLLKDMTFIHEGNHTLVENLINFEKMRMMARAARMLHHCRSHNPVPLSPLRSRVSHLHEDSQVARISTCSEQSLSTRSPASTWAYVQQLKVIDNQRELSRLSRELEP
Summary of the method: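 Nucleotide exchange uses 100 nM EPAC1, 250 nM RAP1B-BODIPY-GDP and 50 uM GDP, with compounds in a concentration-titration series. After 5 min at room temperature, fluorescence (480 nm ex/540 nm em) is read every 5 min for 30 min. Data are normalized to control ATA and DMSO.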

[19] = biological target: Rap guanine nucleotide exchange factor 3 (Homo sapiens) (UniProt O95398); assay: Confirmatory qHTS for agonist of cAMP-regulated guanine nucleotide exchange factor 3 (EPAC1) (AID 1645881);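 also: EPAC1 catalysed release of BODIPY-GDP from Rap1B seen as fluorescence loss; 100% = effect of cAMP agonist control; nearly all actives have a fitted effect of over 75% in size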
[20] = biological target: Rap guanine nucleotide exchange factor 4 (Homo sapiens) (UniProt Q8WZA2); assay: Confirmatory qHTS for agonist of cAMP-regulated guanine nucleotide exchange factor 4 (EPAC2) (AID 1645884);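 also: nucleotide exchange releases bodipy-GDP from Rap1 and this lowers its fluorescence; % is scaled to controls: 0 for no effect and ±100 for the full control effect; nearly all actives have a fitted effect of over 65% in size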
[21] = measured here: cell count channel max response
[22] = measured here: lipid channel max response

Cc1nccn1CC1CCC2C(C1=O)c1ccccc1N2C (centres undefined)
inactive: Potency [1] | Potency [2]

C[C@@H](C(=O)O)c1ccc(-c2ccccc2)c(F)c1
active: Potency [3] 10 µM | Potency [10] 631 nM
inactive: activity change, negative = inhibition ([4]; at 17.2 µM (top of the series)) 3.63% | activity, negative = inhibition ([5]; at 17.2 µM (top of the series)) 1.05% | Potency [6] > 20.6 µM and > 46 µM | Potency [7] > 20.6 µM and > 46 µM | Potency [8] | Potency [9] | Potency [11] | Potency [12] | Potency [1] | Potency [2]

O=C1CC2(CCCC2)CC(=O)N1CCNC[C@H]1COc2ccccc2O1
17.5%: max response [14, 22]
active: Potency [13] 0.126 µM
16.6%: max response [14, 21]
inactive: activity change, negative = inhibition [14] -0.603% | Potency [11] | Potency [12] | Potency [1] | Potency [2]

CN(CCc1ccc(Cl)c(Cl)c1)CCN1CCCC1
22.4%: max response [14, 21]
15.8%: max response [14, 22]
inactive: Potency [6] > 46 µM | Potency [7] > 46 µM | Potency [8] | activity change, negative = inhibition [14] -5.91% | Potency [12] | Potency [1] | Potency [2]

COc1ccc2c(c1)c(CC(=O)N1CCOCC1)c(C)n2C(=O)c1ccc(Cl)cc1
inactive: activity change, negative = inhibition [15] -8.4% | activity change, negative = inhibition ([4]; at 38 µM (top of the series)) 2.03% | activity, negative = inhibition ([5]; at 38 µM (top of the series)) -6.17% | Potency [6] > 46 µM | Potency [7] > 46 µM | Potency [8] | Potency [17] | Potency [13] | Potency [10] | Potency [12] | Potency [1] | Potency [2]
active: Potency [3] 12.6 µM and 25.1 µM | Potency [16] 5.01 µM

C[C@@H](/C=C\c1cccc(Oc2ccc(F)cc2)c1)N(O)C(N)=O
inactive: activity change, negative = inhibition [15] -29.9% | activity change, negative = inhibition ([4]; at 38 µM (top of the series)) -4.07% | activity, negative = inhibition ([5]; at 38 µM (top of the series)) 13.8% | Potency [6] > 46 µM | Potency [7] > 46 µM | Potency [8] | Potency [9] | Potency [17] | Potency [12] | Potency [1] | Potency [2] | Potency [18] | outcome [19]
active: Potency [3] 1 µM and 158 nM | Potency [16] 1.26 µM | Potency [13] 25.1 µM | Potency [10] 1.58 µM and 3.98 µM

N#CC(=C(/N)Sc1ccccc1N)/C(C#N)=C(\N)Sc1ccccc1N
inactive: Potency [1] | Potency [2]

Cc1ccc(-c2nn(C(C)(C)C)c3ncnc(N)c23)cc1
inactive: Potency [1] | Potency [2]

COc1ccc2[nH]c(-c3ccccc3)c(CCNC(C)=O)c2c1
active: Potency [3] 1.26 µM | Potency [10] 7940 nM
inactive: Potency [6] > 46 µM | Potency [7] > 46 µM | Potency [8] | Potency [9] | Potency [17] | Potency [12] | Potency [1] | Potency [2] | Potency [18] | outcome [19] | outcome [20]
